Shown are actives, neighbours in structure and some others; about 2.4% of the full set was active somewhere.
D2 PAM-1: Beta-Arrestin HTS for Positive Allosteric Modulators of the Human D2 Dopamine Receptor: Potentiators; D(2) dopamine receptor (Homo sapiens), P14416; DiscoveRx D2 beta-arrestin cells, luminescence, 90 min; 100% = 57 uM dopamine signal; potentiation, % (no concentration beside the values); 360,000 compounds, 0.23% hits; in the data active = potentiation above about 50%; inconclusive = mostly about 30% to 49%
Target sequence (P14416 whole entry, looked up): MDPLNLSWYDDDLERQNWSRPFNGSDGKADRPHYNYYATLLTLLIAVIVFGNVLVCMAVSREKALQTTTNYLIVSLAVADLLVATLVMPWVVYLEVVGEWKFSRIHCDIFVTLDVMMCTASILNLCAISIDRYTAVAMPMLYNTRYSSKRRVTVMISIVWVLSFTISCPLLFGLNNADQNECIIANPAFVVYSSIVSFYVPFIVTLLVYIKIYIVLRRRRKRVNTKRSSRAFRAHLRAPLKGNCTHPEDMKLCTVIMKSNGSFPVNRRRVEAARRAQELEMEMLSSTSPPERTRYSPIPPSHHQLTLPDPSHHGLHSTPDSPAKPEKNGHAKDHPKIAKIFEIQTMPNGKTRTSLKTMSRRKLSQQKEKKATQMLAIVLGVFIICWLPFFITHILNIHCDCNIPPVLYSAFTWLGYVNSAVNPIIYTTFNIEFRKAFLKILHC
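D2 cells co-treated with compound plus 50 nM dopamine (EC20) for 90 min at 37 deg C to detect potentiation. Beta-arrestin recruitment was read as enzyme-fragment luminescence after 1 h at ambient temperature. Full response was set by 57 uM dopamine.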
D2 PAM-2: HTS Assay for Positive Allosteric Modulators of the Human D2 Dopamine Receptor: Primary Screen for Potentiators. AID 485347, 2010. HEK293 T-REx D2, calcium flux, EC20 dopamine potentiation. D(2) dopamine receptor (Homo sapiens), P14416. 340,000 compounds, 0.34% hits. potentiation, % at 10 µM;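 active = potentiation over 3 SD above the plate norm, cut at about 30% in these data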; also: 0% is about no effect
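Using a no-wash calcium dye in inducible, force-coupled HEK293 Trex cells expressing D2, we tracked fluorescence each second for 180 s after compound, then for 180 s after EC20 dopamine to detect augmented signalling.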
D2 ag-1: Beta-Arrestin HTS for Positive Allosteric Modulators of the Human D2 Dopamine Receptor: Agonists. AID 624465, 2012. activation, % (test concentration not listed). 360,000 compounds, 0.084% hits. DiscoveRx PathHunter D2 beta-arrestin, luminescence, 90 min; 100% = 57 uM dopamine signal; in the data active = activation above about 40%; inconclusive = between about 15% and that limit
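DiscoveRx PathHunter D2 beta-arrestin cells (2,100/well) attached overnight, then compound-stimulated 90 min at 37 C in HBSS/10 mM HEPES/0.1% Tween-20 buffer; beta-galactosidase complementation read by luminescence after 1 h at ambient temperature. Dopamine 57 uM final (EC100) as control.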
D2 ag-2: HTS Assay for Allosteric Agonists of the Human D2 Dopamine Receptor: Primary Screen for Agonists | D(2) dopamine receptor (Homo sapiens), P14416 | HEK293 T-REx D2 cells, calcium flux agonist mode | activation, % at 2 µM | 340,000 compounds, 0.53% hits | AID 485358, 2010;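 active = activation over 3 SD above normal in the single-dose calcium agonist read, cut at about 30% in these data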; also: 0% is about no effect
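Calcium-flux readout, 1 cycle/sec over 180 s following compound pin transfer, in inducible HEK293 Trex D2 cells (force-coupled); dopamine controls included. Positive calcium responses during this window marked compounds as potential agonists.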
D2 antag: HTS Assay for Allosteric Antagonists of the Human D2 Dopamine Receptor: Primary Screen for Antagonists; D(2) dopamine receptor (Homo sapiens), P14416; HEK293 TREx D2 cells, calcium flux, dopamine EC80; inhibition, % at 10 µM; 340,000 compounds, 2% hits; AID 485344, 2010; in the data active = inhibition above about 30%; inactive = below that, where a call was filed; also: 0% is about no effect
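Tetracycline-induced HEK293 TREx cells expressing D2 receptor forced-coupled to calcium signalling, loaded with no-wash calcium dye. Compounds added and calcium flux read 180 s, then dopamine added at EC80 and read a further 180 s.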
D3 arrestin ag: qHTS of D3 Dopamine Receptor Agonist: D3 Dopamine Receptor B-arrestin Agonist Confirmatory Assay | shares compounds with D2 ag-2 | DiscoveRx D3 beta-arrestin cells, luminescence, 90 min | Potency, µM (titrated, usually from 76.9 µM), for the others: at the top dose activation, usual class: activators | 2,300 compounds, 4% hits | AID 720506, 2013;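 also: potency is read from the fitted curve at half-maximal effect; 100% = dopamine control response; nearly all actives have a fitted effect of over 70% in size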
D2 ag-3: qHTS of D3 Dopamine Receptor Agonist: D2 Dopamine Receptor B-arrestin Agonist Counterscreen | shares compounds with D2 ag-2 | DiscoveRx PathHunter D2 beta-arrestin, luminescence, 90 min; response scale: percent relative to full dopamine signal | Potency, µM (highest dose often 76.9 µM), without a hit: at the highest dose activation, hits mostly activators | 2,300 compounds, 5.9% hits; also: potency is read from the fitted curve at half-maximal effect; % of control where 0% means no effect; nearly all actives have a fitted effect of over 70% in size
Starred values were filed as active, the others as inactive; ? = inconclusive; nt = no result shown. Unless noted, calls follow the shape of the dose curve; as a rule, active = well fitted activation curve with a large enough effect; inconclusive = small, poorly fitted or top-dose-only effect; inactive = flat fitted curve, though single readings scatter.

SMILES	D2 PAM-1	D2 PAM-2	D2 ag-1	D2 ag-2	D2 antag	D3 arrestin ag	D2 ag-3
OC(CSc1ccccc1Cl)CN1CCN(c2ccccc2F)CC1 (stereo unspecified)	19.7	-16.5	?	63.0*	74.3*	44.7µM*	?
CC1CCC(NC(=O)CCn2ccc3cc(S(=O)(=O)N4CCCC4)ccc32)CC1 (stereo unspecified)	-9.2	4.9	8.5	-0.7	-6.4	nt	nt
CC(C)=CC(=O)N1CC[C@@H](N2CCN(c3ccccc3F)CC2)[C@H](O)C1	6.3	-15.0	43.1*	79.8*	46.3*	21.4%	?
Cc1ccc(C)c(NS(=O)(=O)c2ccc(-c3ccc(=O)[nH]n3)o2)c1	1.7	-8.6	7.6	44.4*	5.6	-0.9%	21.6%
COc1ccc(/C(C)=N/NC(=O)c2nnn(-c3nonc3N)c2-c2cccs2)cc1	-8.6	15.0	-4.5	2.9	-8.4	0.3%	-3.5%
CCOC(=O)C1CCCN(C2CCN(Cc3nc(Cc4ccccc4)no3)CC2)C1 (stereo unspecified)	-30.2	-15.8	-0.5	22.4	34.2*	-1.6%	4.0%
O=C(Nc1c[nH]c(=O)[nH]c1=O)c1ccccc1Br	-2.9	5.9	-1.4	-0.3	7.5	nt	nt
CC1=CC(=O)Nc2ncccc2O1	-3.5	nt	-3.4	nt	nt	nt	nt
O=c1cc(CN2CCN(c3ccccn3)CC2)nc2sccn12	2.4	-17.4	7.6	54.5*	12.4	10.3%	21.7%
Nc1c(Cl)cc(-c2[nH]c3cc(C(=O)NCCO)ccc3c(=O)c2O)cc1Cl	3.0	2.6	3.3	-0.4	9.4	25.4%	2.3%
Cc1ccc(NC(=O)c2ccc(CN3CCc4ccccc4C3)cc2)cc1	-40.7	-17.0	-8.6	1.0	16.6	nt	nt
CCOC(=O)c1cnn(-c2cccc(F)c2)c1C1CCNCC1	nt	7.8	nt	-0.4	nt	nt	nt
O=C(c1cccs1)N1CCN(C/C=C/c2ccccc2)CC1	-22.5	-24.1	4.7	52.5*	69.4*	?	?
CCc1cc2ccc(C)cc2nc1SCC(=O)c1ccc(NC(C)=O)cc1	2.6	-2.3	2.4	1.1	9.2	nt	nt
COc1ccc(O)c(-c2nc(N)nc(N)n2)c1	-4.9	13.9	-0.9	0.3	-10.6	-3.6%	-3.9%
CC(=O)Nc1ccc(OCC(O)CN2CCN(c3ccc(F)cc3)CC2)cc1 (stereo unspecified)	-21.1	-29.0	10.1	68.9*	44.6*	14.5%	12.2%
c1ccc(-c2ccccc2OCCCN2CCOCC2)cc1	-14.7	13.4	-1.4	0.2	9.6	nt	nt
COc1cc(-c2noc(-c3ccc(N4CCN(C)CC4)c([N+](=O)[O-])c3)n2)cc(OC)c1OC	nt	-13.2	nt	-0.3	nt	nt	nt
CC12CCC(=O)N1C(C(=O)N1CCN(c3ccc(C(F)(F)F)cc3[N+](=O)[O-])CC1)CS2 (stereo unspecified)	3.1	1.0	-2.3	0.9	7.6	nt	nt
CCOC(=O)c1cccc(NC(=O)Cn2ncc3c(=O)oc4ccccc4c32)c1	nt	8.7	nt	0.0	nt	nt	nt
CC(=O)C1CCC2C3CCC4=CC(=O)CCC4(C)C3(F)C(O)CC12C (stereo unspecified)	15.2	nt	8.0	nt	nt	nt	nt
COc1cc2c(cc1OC)CN(C(=O)c1ccc(Cl)c(S(=O)(=O)N3CCCC3)c1)CC2	-1.7	nt	0.5	nt	nt	nt	nt
CCOc1ccc(S(=O)(=O)NCCC2=CCCCC2)c2ccccc12	-10.0	-19.0	1.3	2.0	16.8	-3.4%	3.6%
O=C(/C=C/c1cccc(C(F)(F)F)c1)NNC(=O)c1ccncc1	-68.8	-5.9	-4.8	-0.2	4.7	-11.4%	-7.0%
CC(C)SCCCCOc1ccc2ccccc2c1	-4.5	-9.6	-1.3	1.6	-22.7	-22.9%	1.2%
SMILES	D2 PAM-1	D2 PAM-2	D2 ag-1	D2 ag-2	D2 antag	D3 arrestin ag	D2 ag-3
CN(C)S(=O)(=O)c1cccc(NC(=S)NNC(=O)c2cc3ccccc3cc2O)c1	-5.8	-22.7	-6.8	72.0*	56.2*	-8.1%	-8.1%
Cc1ccc(NC(=O)NCCN2CCN(c3ccccc3)CC2)cc1Cl	-26.8	-26.2	6.6	65.7*	64.7*	29.9%	?
CCOC(=O)Cn1nnnc1CN(Cc1ccc(OC)cc1)Cc1cc2cc(CC)ccc2[nH]c1=O	-9.7	-9.3	-1.2	-1.6	18.3	-5.1%	-1.6%
COc1cc(Cn2cnnn2)ccc1O	-14.4	-4.4	-2.3	-0.3	20.1	2.2%	0.2%
Cc1ccc(NC(=O)C[n+]2cc(-c3ccccc3)n3c2CCC3)c(C)c1	-5.1	-20.1	0.6	81.2*	65.4*	-23.3%	0.1%
CCn1c(SCc2nc3sc(C(=O)O)c(C)c3c(=O)[nH]2)nc2ccccc21	5.9	3.5	-0.6	1.7	-9.8	nt	nt
CC(C)(C)c1ccc(C(=O)N2CCN(CCNC(=O)C(=O)NCc3ccc(Cl)cc3)CC2)cc1	5.0	3.5	-2.1	-0.4	26.7	2.0%	15.4%
CCN(CC(=O)Nc1c(F)cccc1F)C(=O)c1ccc(N2CCOCC2)c([N+](=O)[O-])c1	-17.2	-4.2	-2.5	0.3	-12.0	nt	nt
CN1CCN(C2Cc3ccccc3Sc3cc(C(F)(F)F)ccc32)CC1 (stereo unspecified)	-2.6	nt	2.3	nt	nt	nt	nt
COc1cccc(-c2cc(C(=O)N3CCOCC3)no2)c1	-3.6	-3.1	1.2	-2.2	-0.9	nt	nt
CCOc1cccc(-c2c(C(=O)N/N=C/c3ccsc3)nnn2-c2nonc2N)c1	0.1	25.6	-0.1	9.1	22.8	2.2%	-2.8%
O=C(CCN1CCCO1)N1CCCC(N2CCN(c3ccccc3F)CC2)C1 (stereo unspecified)	-10.5	-6.1	-0.7	-2.3	6.6	nt	nt
COc1cccc(-n2c(N)cc(=O)nc2SCC(=O)N2CCN(c3ccccc3)CC2)c1	-6.1	-9.4	-2.0	20.9	9.3	-4.9%	6.1%
O=C(Nc1ccccc1F)C1CCN(S(=O)(=O)c2cccc3nonc23)CC1	-6.4	13.6	-4.0	-2.2	-0.4	nt	nt

From PubChem BioAssay
